These results are taken from PubChem BioAssay (NCI).

Among the test systems are HOP-92 NSCLC; 786-0 renal; MALME-3M melanoma; RXF 393 renal; EKVX NSCLC; SN12C renal; TK-10 renal; A498 renal; CCRF-CEM leukemia; RPMI-8226 leukemia; OVCAR-8 ovarian; OVCAR-5 ovarian; OVCAR-4 ovarian; SK-OV-3 ovarian; IGROV1 ovarian; NCI/ADR-RES ovarian; T-47D breast; MDA-MB-435 melanoma; MCF7 breast; HCT-116 colon.
What all share (assay): NCI-60 one-dose screen, 48 h (100 = growth as untreated, 0 = no growth, -100 = all killed)
Common to all, as to conditions: 10 µM

The panel holds about 83,000 compounds, 20% with a hit somewhere; the sample as a whole holds those more often.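 A percent growth of 40 corresponds to 60% growth inhibition; 0 means no net growth; -100 means all cells died. Active threshold: below 10.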 Unmarked numbers belong to inactive results. Activity calls are given as the source filed them.

With `CC(C)C[C@H](NC(=O)CNC(=O)C[C@H]1O[C@@H]2OC3(C)CC[C@H]4[C@H](C)CC[C@@H]([C@H]1C)[C@@]24OO3)B(O)O`, the growth in the assay on HOP-92 NSCLC was -20.1% (active); in the assay on 786-0 renal, 21%; in the assay with MALME-3M melanoma, -56.5% (active); with RXF 393 renal, -81.6% (active); in the assay with EKVX NSCLC it was 26.7%; in the assay on SN12C renal it was -53.1% (active). For the same compound, the growth is 12.1% in the assay on TK-10 renal; 43.1% in the assay on A498 renal; -9.96% (active) in the assay with CCRF-CEM leukemia; -14.5% (active) with RPMI-8226 leukemia; 5.76% (active) in the assay with OVCAR-8 ovarian; -28.3% (active) in the assay on OVCAR-5 ovarian. Moreover, the growth is 22.1% with OVCAR-4 ovarian; 41.6% in the assay with SK-OV-3 ovarian; 2.58% (active) in the assay on IGROV1 ovarian; 94.2% with NCI/ADR-RES ovarian; -32.8% (active) in the assay with T-47D breast; -61.2% (active) with MDA-MB-435 melanoma. The growth in the assay with MCF7 breast is 19.1%; with HCT-116 colon, -72.3% (active).

`O=C(/C=C/c1ccc(Br)cc1)c1nc2ccccc2n1Cc1ccc(Br)cc1`: the growth in the assay on HOP-92 NSCLC was -11.1% (active); with 786-0 renal it was -81.3% (active); in the assay with MALME-3M melanoma it was -42.9% (active); with RXF 393 renal, -82% (active); with EKVX NSCLC, 1.19% (active); in the assay on SN12C renal, 8.28% (active). Besides, the growth with TK-10 renal is 23.8%; with A498 renal it was 82.7%; with CCRF-CEM leukemia, 10.3%; with RPMI-8226 leukemia, -9.14% (active); in the assay with OVCAR-8 ovarian it was -18% (active); in the assay with OVCAR-5 ovarian, -43.4% (active). The growth with OVCAR-4 ovarian is 35.5%; in the assay on SK-OV-3 ovarian, 79.1%; with IGROV1 ovarian, -18% (active); in the assay with NCI/ADR-RES ovarian it was -38.2% (active); in the assay on T-47D breast, 1.99% (active); in the assay with MDA-MB-435 melanoma, -38.5% (active). The growth is 3.68% (active) in the assay with MCF7 breast and -80.9% (active) in the assay with HCT-116 colon.

Regarding `CC1=C(COCCOC(=O)c2ccc(S(=O)(=O)F)cc2)C2=C(C)C3(CC3)[C@@](C)(O)C(=O)C2=C1`, the growth in the assay with HOP-92 NSCLC is -29.7% (active); in the assay on 786-0 renal, -3.81% (active); with MALME-3M melanoma, -78.2% (active); in the assay with RXF 393 renal, -81.4% (active); in the assay with EKVX NSCLC it was -32.7% (active); with SN12C renal, -19.9% (active). For the same compound, the growth is 7.99% (active) in the assay on TK-10 renal; -16.9% (active) in the assay with A498 renal; 15.8% in the assay with CCRF-CEM leukemia; 76.4% in the assay on RPMI-8226 leukemia; -0.659% (active) in the assay on OVCAR-8 ovarian; -43.7% (active) in the assay with OVCAR-5 ovarian. Further, the growth in the assay on OVCAR-4 ovarian is -23% (active); with SK-OV-3 ovarian, -5.65% (active); in the assay on IGROV1 ovarian, -24.3% (active); in the assay with NCI/ADR-RES ovarian, -43.2% (active); in the assay on T-47D breast it was -13.2% (active); in the assay with MDA-MB-435 melanoma, 3.24% (active). Moreover, the values for the growth in the assay on MCF7 breast and with HCT-116 colon were 10.9% and 6.93% (active), respectively.

For `C#CC[Se]C(=O)c1ccc2n[se]nc2c1`, the growth in the assay on HOP-92 NSCLC is 77%; in the assay with 786-0 renal it was 63.4%; with MALME-3M melanoma, 41.5%; with RXF 393 renal it was 70.8%; in the assay on EKVX NSCLC it was 13.8%; in the assay on SN12C renal it was 56.3%. Moreover, the growth was 65.1% in the assay on TK-10 renal; 95.3% in the assay on A498 renal; -24.8% (active) in the assay on CCRF-CEM leukemia; 21.3% in the assay with RPMI-8226 leukemia; 74.9% in the assay with OVCAR-8 ovarian; 75.7% in the assay on OVCAR-5 ovarian. Besides, the growth in the assay with OVCAR-4 ovarian is 74.5%; with SK-OV-3 ovarian, 95.4%; with IGROV1 ovarian, 77.7%; in the assay with NCI/ADR-RES ovarian, 49.5%; with T-47D breast, 62.9%; with MDA-MB-435 melanoma it was 85.9%. Further, the results for the growth in the assay on MCF7 breast and with HCT-116 colon were 31.6% and -27.1% (active), respectively.

For the compound `COC(=O)c1ccc(-n2cc(CCCN(CCNc3ccnc4cc(Cl)ccc34)C(=O)CCC(=O)O[C@@H]3O[C@@H]4OC5(C)CC[C@H]6[C@H](C)CC[C@@H]([C@H]3C)[C@@]46OO5)nn2)cc1`, the growth in the assay with HOP-92 NSCLC is 18.6%; in the assay on 786-0 renal it was 52.4%; with MALME-3M melanoma, -61.5% (active); with RXF 393 renal it was 34.2%; in the assay with EKVX NSCLC it was 49.4%; in the assay with SN12C renal it was 44%. The growth was 60.5% in the assay with TK-10 renal; 100% in the assay with A498 renal; 15.9% in the assay with CCRF-CEM leukemia; 19.7% with RPMI-8226 leukemia; 20.9% with OVCAR-8 ovarian; 49.2% with OVCAR-5 ovarian. For the same compound, the growth in the assay on OVCAR-4 ovarian is 46.2%; in the assay on SK-OV-3 ovarian, 85.6%; in the assay with IGROV1 ovarian, 40.4%; with NCI/ADR-RES ovarian, 11.4%; in the assay with T-47D breast, 37.6%; in the assay on MDA-MB-435 melanoma it was 22.2%. The results for the growth with MCF7 breast and with HCT-116 colon were -49.6% (active) and 26%, respectively.

For `CC[C@]12C=CCN3CC[C@@]4(c5ccc(OC)cc5N(C)[C@H]4[C@@](O)(C(=O)OC)[C@@H]1OC(=O)CCCC[P+](c1ccc(OC)cc1)(c1ccc(OC)cc1)c1ccc(OC)cc1)[C@@H]32`, the growth was -74.5% (active) in the assay with HOP-92 NSCLC; -92.9% (active) with 786-0 renal; -97.2% (active) with MALME-3M melanoma; -90.4% (active) in the assay on RXF 393 renal; -59.7% (active) with EKVX NSCLC; -95.3% (active) with SN12C renal. Besides, the growth in the assay on TK-10 renal is -88.2% (active); with A498 renal, -54.7% (active); in the assay on CCRF-CEM leukemia, -59.1% (active); with RPMI-8226 leukemia it was -68.8% (active); with OVCAR-8 ovarian, -90.2% (active); in the assay with OVCAR-5 ovarian, -98.6% (active). Further, the growth in the assay with OVCAR-4 ovarian was -37.7% (active); in the assay on SK-OV-3 ovarian it was -82.5% (active); in the assay on IGROV1 ovarian, -92% (active); in the assay with NCI/ADR-RES ovarian it was 84.3%; with T-47D breast it was -46.6% (active); in the assay on MDA-MB-435 melanoma it was -88.5% (active). Further, the growth with MCF7 breast is -82.6% (active); with HCT-116 colon, -94.9% (active).

As to `COCCOCCOCCOc1ccc(-n2cc(-c3ccc(O[C@H]4O[C@@H]5OC6(C)CC[C@H]7[C@H](C)CC[C@@H]([C@H]4C)[C@@]57OO6)cc3)nn2)cc1`, the growth was 83.2% with HOP-92 NSCLC; 56.7% in the assay with 786-0 renal; 8.12% (active) in the assay with MALME-3M melanoma; 69.4% with RXF 393 renal; 26.7% in the assay on EKVX NSCLC; 83% with SN12C renal. Further, the growth with TK-10 renal is 36.7%; in the assay on A498 renal, 93.8%; with CCRF-CEM leukemia, 53.7%; in the assay with RPMI-8226 leukemia, 20.9%; in the assay on OVCAR-8 ovarian it was 22.2%; in the assay on OVCAR-5 ovarian it was 72%. Further, the growth in the assay on OVCAR-4 ovarian was 28.8%; with SK-OV-3 ovarian, 84%; with IGROV1 ovarian it was 50.2%; in the assay with NCI/ADR-RES ovarian it was 34.2%; in the assay on T-47D breast, 17.3%; with MDA-MB-435 melanoma, 19.3%. The growth in the assay on MCF7 breast was 14.9%; with HCT-116 colon, 37.3%.
